We go through 40 molecules from PubChem BioAssay (NCATS).

Inconclusive results are not listed. Values without a mark were called inactive. Calls come from the whole dose curve; as a rule, active = well fitted inhibition curve with a large enough effect; inconclusive = small, poorly fitted or top-dose-only effect; inactive = flat fitted curve, though single readings scatter.
% is set by controls: 0 for no effect and ±100 for the full control effect.

The subject of this assay is MCC-26. The experiment in a line: qHTS assay to identify novel small-molecules to repurpose for Merkel cell carcinoma treatment (AID 1296009). Note: nearly all actives have a fitted effect of over 60% in size. The settings on record: MCC and control cell lines, CellTiter-Glo viability, 72 h; series mostly up to 46 µM; activity change, negative = cytotoxicity: at the top concentration. The text has this: MCC is a rare and aggressive neuroendocrine skin cancer with limited treatment options. Approximately 80% of MCCs have the Merkel cell polyomavirus (MCPyV) DNA integrated into the host genome (virus-positive: VP-MCC) and viral oncogenes drive oncogenesis. The remaining MCCs are virus-negative (VN-MCC) and are caused by UV mutagenesis. To identify novel treatments for VP-MCC and/or VN-MCC we screened three VP-MCC cell lines (WAGA, MKL-1, MKL-2), three VN-MCC cell lines (MCC-13, MCC-26, UISO), and four immortalized, non-transformed control cell lines (HaCaT, HEK293T, CRL7250, NIH-3T3) against ~2,400 compounds in the NCGC Pharmaceutical Collection (NPC) and ~1,900 compounds in the Mechanism Interrogation PlatE (MiPE). Using cell viability as a readout (CellTiter-Glo assay) we found both overlapping and distinct drugs that can be repurposed for the treatment of VP-MCC and VN-MCC.
A high-throughput screen was conducted in 1536-well white flat bottom plates (Corning) on a Kalypsys robotic system. Cell lines WAGA, MKL-1, MKL-2, MCC-13, MCC-26, UISO, HaCaT, HEK293T, CRL7250, and NIH-3T3 were screened against 2 small molecule annotated drug libraries NPC and MIPE in dose response (8 and 11 pt. respectively) measuring cell viability after 72 hours of incubation. […] A 1,536 pintool (Kalypsys) was used to transfer 23 nL of compound in DMSO to the 1,536-well assay plates. After 72 hr incubation at 37 degree celsius, 2.5 uL of CellTiter-Glo (Promega) was dispensed into each well using a BiorapTR. Plates were incubated at room temperature for 10 min, transferred to a ViewLux (PerkinElmer) and the luminescence was recorded using an exposure time of 2 seconds. Relative luminescence units (RLUs) were normalized to in-plate controls (no cells as a positive (cytotoxicity) control, DMSO as negative control) and the normalized data was processed using NCATS in-house software.
For the molecule `O=C(Nc1ccccc1)OCC(CN1CCCCC1)OC(=O)Nc1ccccc1` (stereo not given), the “activity change, negative = cytotoxicity” value was -6.86%.

Turning to `CC(=O)NC(=O)c1ccccc1O`, the “activity change, negative = cytotoxicity” value is -5.57%.

For `O=C(NCCc1c[nH]c2ccccc12)c1cccnc1`, the “activity change, negative = cytotoxicity” value was 3.52%.

For the molecule `CN(C)CCOC(=O)C(c1ccccc1)C1(O)CCCC1` (stereo not given), the “activity change, negative = cytotoxicity” value was -0.175%.

Take `CCc1nn(CCCN2CCN(c3cccc(Cl)c3)CC2)c(=O)n1CCOc1ccccc1`: the “activity change, negative = cytotoxicity” value was -4.01%.

Consider `COc1cc(C)nc(-n2nc(C)cc2OC)n1`, for which the “activity change, negative = cytotoxicity” value is 12.8%.

`C=C1c2cccc(O)c2C(O)=C2C(=O)[C@]3(O)C(O)=C(C(N)=O)C(=O)[C@@H](N(C)C)[C@@H]3[C@@H](O)[C@H]12`: the “activity change, negative = cytotoxicity” value was -2.1%.

`CCCCCCCCCCC[C@@H](C[C@@H]1OC(=O)[C@H]1CCCCCC)OC(=O)[C@H](CC(C)C)NC=O`: the “activity change, negative = cytotoxicity” value is -5.05%.

Consider `Cc1cc(-c2ccccc2)nnc1NCCN1CCOCC1`, for which the “activity change, negative = cytotoxicity” value was -11.1%.

As for `O=S(=O)(O)c1ccc(O)cc1`, the “activity change, negative = cytotoxicity” value was 10.7%.

Turning to `CCCCNC(=O)NS(=O)(=O)c1ccc(N)cc1`, the “activity change, negative = cytotoxicity” value was 9.91%.

`CCN1CCCC(OC(=O)C(c2ccccc2)c2ccccc2)C1` (stereo not given): the “activity change, negative = cytotoxicity” value is -0.594%.

Consider `CCCCCCCCOc1ccc(C(=O)c2ccccc2)c(O)c1`, for which the “activity change, negative = cytotoxicity” value was 7.25%.

For the molecule `Oc1ccc(Cl)cc1Cc1cc(Cl)ccc1O`, the “activity change, negative = cytotoxicity” value was -7.15%.

For `CN(C)CCOC(c1ccc(Cl)cc1)c1ccccn1` (stereo not given), the “activity change, negative = cytotoxicity” value is -2.98%.

Regarding `CCCCc1cc2ccccc2c(OCCN(C)C)n1`, the “activity change, negative = cytotoxicity” value was -13.1%.

In the case of `CCN(CC)CCOC(=O)C(Cc1cccc2ccccc12)CC1CCCO1` (stereo not given), the “activity change, negative = cytotoxicity” value is -17.4%.

Turning to `COc1ccc(CCN(C)CCCN2CCc3cc(OC)c(OC)cc3CC2=O)cc1OC`, the “activity change, negative = cytotoxicity” value is 0.799%.

Turning to `Oc1ccccc1C=NCc1ccccc1`, the “activity change, negative = cytotoxicity” value is 5.97%.

As for `O=C1c2cccc3c2[C@H](CCC3)CN1[C@@H]1CN2CCC1CC2`, the “activity change, negative = cytotoxicity” value was 1.85%.

`O=C(Nc1ncc([N+](=O)[O-])s1)c1cccs1`: the “activity change, negative = cytotoxicity” value was -26.7%.

Regarding `O=C(O)CCNC(=O)c1ccccc1`, the “activity change, negative = cytotoxicity” value is 4.76%.

`CC1(COc2ccc(CC3SC(=O)NC3=O)cc2)CCCCC1` (stereo not given): the “activity change, negative = cytotoxicity” value was 0.263%.

In the case of `Cc1cccc(C)c1NC(=O)CN1CCCCCC1`, the “activity change, negative = cytotoxicity” value was 9.22%.

For the molecule `CCOC(=O)c1ccc(N)cc1`, the “activity change, negative = cytotoxicity” value was -15.3%.

On to `CCOC(=O)c1c(N)sc2c1CCN(Cc1ccccc1)C2`, for which the “activity change, negative = cytotoxicity” value is -12.3%.

In the case of `COc1ccc(C(Cl)=C(c2ccc(OC)cc2)c2ccc(OC)cc2)cc1`, the “activity change, negative = cytotoxicity” value is 0.475%.

For the molecule `C[C@H]1[C@H]2CC[C@H]3[C@@H]4CC=C5C[C@@H](N(C)C)CC[C@]5(C)[C@H]4CC[C@]23CN1C`, the “activity change, negative = cytotoxicity” value was -4.97%.

With `NS(=O)(=O)c1cc(C(=O)O)cc(N2CCCC2)c1Oc1ccccc1`, the “activity change, negative = cytotoxicity” value is -3.15%.

As to `NCCNc1cccc2ccccc12`, the “activity change, negative = cytotoxicity” value is 0.19%.

Regarding `CN1CCN(CCC(=O)N2c3ccccc3Sc3ccc(C(F)(F)F)cc32)CC1`, the “activity change, negative = cytotoxicity” value is -6.32%.

Consider `CCCCCCCCCCCCOCCOCCOCCOCCOCCOCCOCCOCCOCCO`, for which the “activity change, negative = cytotoxicity” value is -3.23%.

For `C[C@@H](O)[C@H]1C(=O)N2C(C(=O)O)=C([C@H]3CCCO3)S[C@H]12`, the “activity change, negative = cytotoxicity” value is 8.44%.

Regarding `C[N+]1(C)CCC(=C(c2ccccc2)c2ccccc2)CC1`, the “activity change, negative = cytotoxicity” value was -12.7%.

`CC(=O)NCCCCCC(=O)O`: the “activity change, negative = cytotoxicity” value was -5.34%.

Regarding `CC(C)Nc1cccnc1N1CCN(C(=O)c2cc3cc(NS(C)(=O)=O)ccc3[nH]2)CC1`, the “activity change, negative = cytotoxicity” value is -0.632%.

For `CC(=O)Nc1ccc(OC(=O)c2ccccc2OC(C)=O)cc1`, the “activity change, negative = cytotoxicity” value is 8.88%.

With `O=S(c1cc(Cl)cc(Cl)c1O)c1cc(Cl)cc(Cl)c1O`, the “activity change, negative = cytotoxicity” value was 10.1%.

Regarding `Cc1nc(-c2ccc(Cl)cc2)oc1COC(C)(C)C(=O)O`, the “activity change, negative = cytotoxicity” value is 1.76%.

`c1ccc(-c2nc[nH]c2-c2ccccc2)cc1`: the “activity change, negative = cytotoxicity” value is -7.62%.
